# Compound activity: PubChem, Sanford-Burnham Center for Chemical Genomics
# A selection: hits, their analogues and other compounds. The true share with any hit is near 3.1%.
# KKLEB cytotox: cytotoxicity in KKLEB CF airway cells, primary screen, cytotoxicity control for CF NF-kB inhibitor project, cell-based, uHTS, fluorescence assay plates | KKLEB CF airway cells viability, ATPlite luminescence, overnight; stronger effect = lower value; cells stimulated with P. aeruginosa culture filtrate | activity change (cytotoxicity), % at 5 µM | hit rate 0.36% among 360,000 | AID 602141, 2011;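 active = corrected activity change at or below -50% at 5 µM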
# Peg3 prom inh: Peg3 promoter-driven luciferase inhibitors, primary screen, cell-based, HeLa, luciferase luminescence. HeLa PEG-Prom luciferase reporter, overnight. inhibition, % at 20 µM. hit rate 1.7% among 360,000. AID 588405, 2011;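 active = inhibition of at least 50% at 20 µM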
# HIF-2a inh: HIF-2a reporter inhibitors, primary screen, luminescence, 786-0 RCC cells. hit rate 0.72% among 360,000. AID 624352, 2012. inhibition, % at 18.8 µM. 786-0 RCC cells HIF-2a reporter, luciferase luminescence, overnight;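 active = inhibition of the luminescence signal of 40% or more relative to plate controls, in a single-dose primary screen at 18.75 µM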
# CF NFkB inh: inhibitors of PAF-induced NF-kB signaling, primary screen, cell-based, GFP fluorescence, uHTS; KKLEB NF-kB-GFP reporter, GFP fluorescence overnight; inhibition, % at 5 µM; hit rate 0.86% among 360,000;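 active = at least 50% inhibition at 5 µM, scaled per plate between neutral and stimulator controls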;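 note: PAF is a Pseudomonas aeruginosa culture filtrate used as stimulus; plate controls were PAF-stimulated DMSO wells for no effect and unstimulated DMSO wells for full effect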
# TRAIL sens C8: viability loss with TRAIL in NB7+C8 cells, primary screen, TRAIL sensitizer project, cell-based, ATPlite luminescence; hit rate 1% among 360,000; inhibition (viability loss, TRAIL sensitization), % at 10 µM;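 active = compounds causing at least 50% loss of cell viability in the single-dose screen, relative to plate controls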
# PPC-1+TRAIL kill: compounds killing PPC-1 cancer cells with TRAIL present, primary screen, TRAIL potentiator project, ATPLite luminescence, uHTS; PPC-1 cells + TRAIL, ATPLite viability luminescence; cell killing (% activity), % at 4 µM or 5 µM; hit rate 0.41% among 220,000; AID 1443, 2008;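 active = cell killing above 50% in the first pass at 4 µM, then a duplicate retest at 5 µM averaging 50% or more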;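 note: plate controls were cells with TRAIL plus DMSO for no effect and medium-only wells lacking cells for full effect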
# Mdm2 MdmX conf: retested Mdm2-MdmX interaction blockers, confirmation, cell-based, luminescence, single concentration, set 2; AID 504601, 2011; SaOS-2 split-luciferase Mdm2/MdmX complementation; hit rate 99% among 740; shares compounds with HIF-2a inh; inhibition, % at 8 µM;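 active = mean inhibition of the luminescence signal across two replicates at or above 26 percent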
# Target sequence (O15151 whole entry, looked up): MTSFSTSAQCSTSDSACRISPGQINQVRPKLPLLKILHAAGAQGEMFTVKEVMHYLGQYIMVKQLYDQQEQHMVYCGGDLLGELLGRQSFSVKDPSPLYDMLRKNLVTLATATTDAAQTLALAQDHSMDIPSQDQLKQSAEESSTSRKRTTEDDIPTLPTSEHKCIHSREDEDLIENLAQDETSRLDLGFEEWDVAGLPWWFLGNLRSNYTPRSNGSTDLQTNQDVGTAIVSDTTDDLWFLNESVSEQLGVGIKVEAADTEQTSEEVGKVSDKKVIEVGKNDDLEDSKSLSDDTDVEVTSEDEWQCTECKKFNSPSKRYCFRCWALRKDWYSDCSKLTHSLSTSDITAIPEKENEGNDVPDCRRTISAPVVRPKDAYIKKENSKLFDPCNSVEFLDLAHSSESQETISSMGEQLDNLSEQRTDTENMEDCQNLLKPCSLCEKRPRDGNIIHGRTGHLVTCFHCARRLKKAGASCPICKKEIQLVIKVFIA
# Target sequence (Q00987 whole entry, looked up): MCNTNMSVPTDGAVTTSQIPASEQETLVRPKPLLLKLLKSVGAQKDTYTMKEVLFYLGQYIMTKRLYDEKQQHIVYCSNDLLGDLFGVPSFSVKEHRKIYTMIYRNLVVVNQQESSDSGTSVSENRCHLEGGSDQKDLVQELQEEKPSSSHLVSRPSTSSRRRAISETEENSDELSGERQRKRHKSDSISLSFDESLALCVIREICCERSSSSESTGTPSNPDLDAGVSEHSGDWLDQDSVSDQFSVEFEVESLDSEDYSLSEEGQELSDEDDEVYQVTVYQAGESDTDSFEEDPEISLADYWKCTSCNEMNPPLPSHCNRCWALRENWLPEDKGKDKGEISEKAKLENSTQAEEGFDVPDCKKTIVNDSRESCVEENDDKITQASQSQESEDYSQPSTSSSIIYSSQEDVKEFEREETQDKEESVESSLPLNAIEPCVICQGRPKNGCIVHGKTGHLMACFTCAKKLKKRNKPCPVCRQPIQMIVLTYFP
# HIF-2a inh conf: HIF-2a reporter inhibitor retest, confirmation, luminescence, 786-0 RCC cells. shares compounds with HIF-2a inh. HIF-2a luciferase reporter luminescence, overnight. inhibition, % at 18.8 µM. hit rate 56% among 1,800. AID 651580, 2012;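 active = mean inhibition across four replicates of at least 40 percent at the single tested concentration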
# HIF-1a counter: HIF-1a luciferase reporter signal reduction – MiaPaCa-2 cells, single concentration, counter-screen for HIF-2a inhibitor project, confirmation. shares compounds with HIF-2a inh. MiaPaCa-2 HIF-1a luciferase reporter, desferoxamine, overnight. inhibition, % at 18.8 µM. hit rate 72% among 1,800. AID 651589, 2012;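 active = mean inhibition of the reporter signal across four replicates at the single tested dose of 50% or more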
# The depositor's hits bear a star; nt = not tested or not shown.
SMILES,KKLEB cytotox,Peg3 prom inh,HIF-2a inh,CF NFkB inh,TRAIL sens C8,PPC-1+TRAIL kill,HIF-2a inh conf,HIF-1a counter,others
CCC(=O)Nc1ccc(NC(=O)c2ccccn2)cn1,-18,-68,-62,4,21,19,nt,nt,
CCCn1c(C(C)Nc2nc(-c3ccc(Cl)c([N+](=O)[O-])c3)cs2)nc2cc(Cl)c(N3CCCCC3)cc21 (configuration not stated),-20,-4,13,27,0,nt,nt,nt,
CCN(CC)Cc1c(O)ccc2c([N+](=O)[O-])c(C)n(-c3ccc(OC)cc3)c12,-23,12,25,82*,14,-6,nt,nt,Mdm2 MdmX conf=84*
CC1(C(=O)NCc2ccccc2)CN(S(C)(=O)=O)CC(=O)N1CCc1c[nH]c2ccccc12 (configuration not stated),nt,nt,16,nt,-9,nt,nt,nt,
Nc1cc(OC(=O)c2ccc(F)cc2)nn1S(=O)(=O)c1ccccc1,0,16,53*,5,9,nt,-8,5,
CS(=O)(=O)c1ccc(C(=O)Nc2ccc(N3CCOCC3)cc2)c(Cl)c1,-1,1,3,-6,-9,-11,nt,nt,
CC(=O)c1cccc([N+](=O)[O-])c1,0,-4,2,-10,-6,nt,nt,nt,
COc1cc(SC)ccc1C(=O)Nc1cccc(C)n1,-8,-354,-358,-3,43,nt,nt,nt,
FC(F)Sc1ccc(NC(=S)NCc2ccccc2)cc1,-4,-47,-114,-6,4,0,nt,nt,
Cc1ccc(-n2nc3ccc(N)cc3n2)c(C)c1,5,-174,56*,-37,33,nt,76*,17,
COc1cc(OC)c(NC(=O)c2ccccc2F)cc1Cl,-6,-56,-61,-10,2,22,nt,nt,
CCn1cc([N+](=O)[O-])c(C(=O)Nc2ccn(C34CC5CC(CC(C5)C3)C4)n2)n1,9,6,17,9,12,2,nt,nt,
CCSc1nc(-c2ccccc2)c2cc(Cl)ccc2n1,5,14,16,18,0,2,nt,nt,
CN(C)S(=O)(=O)c1ccc(Cl)c(C(=O)NNC(=O)c2ccc3c(c2)OCO3)c1,17,-8,-3,-11,-4,nt,nt,nt,
Cc1nc2nc(-c3ccc(F)cc3)cn2nc1C,7,-88,-56,-14,21,nt,nt,nt,
CCOc1ccc2nc(Cl)c(C3CC(c4ccco4)=NN3S(C)(=O)=O)cc2c1 (configuration not stated),-9,1,45*,1,0,4,-3,35,
CCSC1(SCC)N=C(N)C2(C#N)C(c3ccc(F)cc3)C12C#N (configuration not stated),0,107*,49*,42,5,-7,59*,93*,
CCC(=O)Nc1ccc(C(=O)Cn2ncc(Cl)c(Cl)c2=O)cc1,-4,106*,90*,44,94*,11,-9,105*,
OC(CNC1CCCC1)COc1ccc(-c2ccccc2)cc1 (configuration not stated),-5,-4,-25,25,6,43,nt,nt,
Cc1cc(SC#N)cc(C)c1NC(=O)CCl,-31,28,46*,49,26,23,54*,26,
Cc1nc2c(N)nn(C)c2nc1C,6,12,18,-14,-6,nt,nt,nt,
COC(=O)C[C@@H]1C=C[C@H](NC(=O)c2cnccn2)[C@@H](CO)O1,nt,nt,3,nt,6,nt,nt,nt,
Cc1cccc(Cn2cnc3c(nnn3Cc3ccccc3F)c2=O)c1,-20,24,11,-20,-8,2,nt,nt,
CC[C@@H](C)[C@H](CN[C@H](CNC)C(C)C)NC[C@@H](C)c1ccc(CC(C)C)cc1,-10,99*,-1,3,64*,nt,nt,nt,Mdm2 MdmX conf=103*
COc1ccc(-c2noc(CCCC(=O)O)n2)cc1,4,9,84*,-1,-8,-5,94*,80*,
SMILES,KKLEB cytotox,Peg3 prom inh,HIF-2a inh,CF NFkB inh,TRAIL sens C8,PPC-1+TRAIL kill,HIF-2a inh conf,HIF-1a counter,others
CCOc1ccc(N=C(NN)c2ccc3ccccc3n2)cc1,-5,3,49*,8,6,25,45*,66*,
O=C(Cn1ncc(Cl)c(Cl)c1=O)N1CCN(S(=O)(=O)c2ccc3ccccc3c2)CC1,-68*,106*,95*,82*,-1,16,96*,105*,Mdm2 MdmX conf=102*
CCC(=O)OCCNc1cc(Sc2nc3ccccc3[nH]2)c2nonc2c1[N+](=O)[O-],-95*,92*,86*,82*,3,-11,84*,84*,
CC(C)c1nc2ccc(NC(=O)C3CCCCC3)cc2[nH]1,-4,-27,-49,2,7,20,nt,nt,
CC(C)(C)c1ccc(-c2cc(N)n[nH]2)cc1,2,-76,87*,3,8,34,95*,74*,
CCOC(=O)[C@]12CCC=C1N(Cc1ccc3c(c1)OCO3)C(=O)[C@H](CC(=O)NCc1ccc(C)o1)C2,nt,nt,6,nt,-13,nt,nt,nt,
O=C(Nc1cccc(NC(=O)c2ccccc2Cl)c1)c1ccc([N+](=O)[O-])o1,-9,98*,61*,78*,-12,nt,37,104*,
CC[C@@]1(C(=O)OC)N[C@H](CN(C)S(=O)(=O)c2ccc(-c3ccccc3)cc2)[C@@H]2C(=O)N(Cc3ccccc3)C(=O)[C@@H]21,0,-8,0,-4,1,nt,nt,nt,Mdm2 MdmX conf=90*
OCCN1CCN(Cc2cc(Cl)c3cccnc3c2O)CC1,9,17,7,-20,-3,16,nt,nt,
CN1CCCCC1(C)C(=O)NCc1ccc(C(C)(C)C)cc1 (configuration not stated),2,-6,0,-17,12,nt,nt,nt,
O=C1OC(c2ccc(O)cc2)(c2ccc(O)cc2)c2ccccc21,-15,20,23,17,0,28,nt,nt,
